The source of these data is PubChem BioAssay AID504401 (The Scripps Research Institute Molecular Screening Center, 2011).

The experiment has as its system Imidazoline I2. Nature of the experiment: CYP450 and receptor off-target profile – biochemical, Ricerca HitProfilingScreen, selectivity assay for GPR7 antagonist project, late-stage follow-up (AID 504401). Conditions: Ricerca radioligand binding and CYP450 panel, central, at 10 µM, stronger effect = higher value.

Unmarked numbers belong to inactive results. No rule for the calls is given here.

For orientation: inhibition means the change of the read-out against control, counted positive when it falls. In the case of `COc1ccc(Oc2c(Cl)cnn(-c3cc(C)cc(C)c3)c2=O)cc1`, the inhibition was 22%.
